# Measured values reported in PubChem BioAssay (NCI).
# “And” between values parts separate entries of the source, which are not always exact repeats. Identical values can stand only once. Compounds without any hit were thinned out: in the full panel of roughly 83,000, 20% have a hit.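 Method: cells in 96-well plates; compound added at one concentration; 48 h incubation; percent growth measured; values under 10 scored active.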 The source made the active and inactive calls.
# Assays:
# Test in all cases: NCI-60 one-dose screen, 48 h (100 = growth as untreated, 0 = no growth, -100 = all killed)
# [1] = test system: HCT-15 colon
# [2] = test system: HT29 colon
# [3] = test system: SNB-75 CNS
# [4] = test system: SNB-19 CNS
# [5] = test system: U251 CNS
# [6] = test system: PC-3 prostate
# [7] = test system: SK-MEL-5 melanoma; settings: 10 µM unless noted
# [8] = test system: UACC-62 melanoma
# [9] = test system: LOX IMVI melanoma
# [10] = test system: SK-MEL-28 melanoma; settings: 10 µM unless noted
compound,measurement,setting,value
O=C1CN2CCC1CC2,growth,[1]; 10 µM unless noted,97% (inactive)
same,growth,[2]; 10 µM unless noted,99.5% (inactive)
same,growth,[3]; 10 µM unless noted,102% (inactive)
same,growth,[4]; 10 µM unless noted,104% (inactive)
same,growth,[5]; 10 µM unless noted,101% (inactive)
same,growth,[6]; 10 µM unless noted,104% (inactive)
same,growth,[7],103% (inactive)
same,growth,[8]; 10 µM unless noted,104% (inactive)
same,growth,[9]; 10 µM unless noted,104% (inactive)
same,growth,[10],119% (inactive)
O=C(O)CCCc1ccc(N(CCCl)CCCl)cc1,growth,[1]; 10 µM,86.1% (inactive) and 95.5% (inactive)
same,growth,[1]; 75 µM,46.3% (inactive)
same,growth,[2]; 10 µM,85.7% (inactive) and 74.5% (inactive)
same,growth,[2]; 75 µM,45.2% (inactive)
same,growth,[3]; 10 µM,88.9% (inactive) and 90.1% (inactive)
same,growth,[3]; 75 µM,3.53% (active)
same,growth,[4]; 10 µM,102% (inactive) and 95.9% (inactive)
same,growth,[4]; 75 µM,32.9% (inactive)
same,growth,[5]; 10 µM,85.1% (inactive) and 84% (inactive)
same,growth,[5]; 75 µM,30% (inactive)
same,growth,[6]; 10 µM,85.3% (inactive) and 64.5% (inactive)
same,growth,[6]; 75 µM,45.3% (inactive)
same,growth,[8]; 10 µM,82.7% (inactive) and 78.8% (inactive)
same,growth,[8]; 75 µM,28.6% (inactive)
same,growth,[9]; 10 µM,83.1% (inactive) and 80.2% (inactive)
same,growth,[9]; 75 µM,26.7% (inactive)
same,growth,[10],99.3% (inactive)
COC1C(O)CC(OC2CC(Oc3cc4cc5c(c(O)c4c(O)c3C)C(=O)[C@@H](OC3CC(OC4CC(OC6CC(C)(O)C(OC(C)=O)C(C)O6)C(O)C(C)O4)C(O)C(C)O3)[C@H]([C@H](OC)C(=O)[C@@H](O)[C@@H](C)O)C5)OC(C)C2OC(C)=O)OC1C (stereo partly specified),growth,[1]; 10 µM unless noted,1.5% (active)
same,growth,[2]; 10 µM unless noted,-23.2% (active)
same,growth,[3]; 10 µM unless noted,-61.8% (active)
same,growth,[4]; 10 µM unless noted,5.7% (active)
same,growth,[5]; 10 µM unless noted,4.79% (active)
same,growth,[6]; 10 µM unless noted,-11.5% (active)
same,growth,[7],-93.8% (active)
same,growth,[8]; 10 µM unless noted,-83% (active)
same,growth,[9]; 10 µM unless noted,3.81% (active)
CN(C)c1ccc(N)cc1,growth,[1]; 10 µM unless noted,106% (inactive) and 83.6% (inactive)
same,growth,[2]; 10 µM unless noted,102% (inactive) and 37.4% (inactive)
same,growth,[3]; 10 µM unless noted,83.4% (inactive) and 62.8% (inactive)
same,growth,[4]; 10 µM unless noted,99.5% (inactive) and 47.8% (inactive)
same,growth,[5]; 10 µM unless noted,98.2% (inactive) and 17.5% (inactive)
same,growth,[6]; 10 µM unless noted,81.3% (inactive) and 50.8% (inactive)
same,growth,[7],96.4% (inactive) and 44.5% (inactive)
same,growth,[8]; 10 µM unless noted,89% (inactive) and 43.3% (inactive)
same,growth,[9]; 10 µM unless noted,94.2% (inactive) and 27.2% (inactive)
same,growth,[10],115% (inactive) and 73.2% (inactive)
O=C(NCCCN1CC1)Nc1cccc2ccccc12,growth,[1]; 10 µM unless noted,106% (inactive) and 100% (inactive)
same,growth,[2]; 10 µM unless noted,83.9% (inactive)
same,growth,[3]; 10 µM unless noted,105% (inactive) and 102% (inactive)
same,growth,[4]; 10 µM unless noted,88.5% (inactive) and 95% (inactive)
same,growth,[5]; 10 µM unless noted,87% (inactive) and 86.6% (inactive)
same,growth,[6]; 10 µM unless noted,87.8% (inactive) and 89.7% (inactive)
same,growth,[7],107% (inactive) and 93.3% (inactive)
same,growth,[8]; 10 µM unless noted,98% (inactive) and 105% (inactive)
same,growth,[9]; 10 µM unless noted,95.6% (inactive) and 78.4% (inactive)
same,growth,[10],107% (inactive) and 115% (inactive)
C[N+]12CCC34C5=CC(=O)C(=O)C=C5[N+]5(C)C(=O)CC6OCC=C(C1)C(CC32)C6C45 (stereo unspecified),growth,[1]; 10 µM unless noted,103% (inactive)
same,growth,[2]; 10 µM unless noted,104% (inactive)
same,growth,[3]; 10 µM unless noted,109% (inactive)
same,growth,[4]; 10 µM unless noted,104% (inactive)
same,growth,[5]; 10 µM unless noted,104% (inactive)
same,growth,[6]; 10 µM unless noted,106% (inactive)
same,growth,[7],97.5% (inactive)
same,growth,[8]; 10 µM unless noted,106% (inactive)
same,growth,[9]; 10 µM unless noted,118% (inactive)
same,growth,[10],108% (inactive)
Cc1ccc(S(=O)(=O)n2cc([C@@]3(O)C[C@H](CSC#N)OC3=O)c3ccccc32)cc1,growth,[1]; 10 µM unless noted,70% (inactive)
same,growth,[2]; 10 µM unless noted,54.3% (inactive)
same,growth,[3]; 10 µM unless noted,67.8% (inactive)
same,growth,[4]; 10 µM unless noted,97.5% (inactive)
same,growth,[5]; 10 µM unless noted,40.9% (inactive)
same,growth,[6]; 10 µM unless noted,78.5% (inactive)
same,growth,[7],66.6% (inactive)
same,growth,[8]; 10 µM unless noted,76.3% (inactive)
same,growth,[9]; 10 µM unless noted,49.4% (inactive)
same,growth,[10],96.2% (inactive)
CN(C)[C@@H]1C(=O)C(C(N)=O)=C(O)[C@@]2(O)C(=O)C3=C(O)c4c(O)ccc(Cl)c4[C@@](C)(O)[C@H]3C[C@@H]12,growth,[1]; 10 µM unless noted,89.6% (inactive) and 105% (inactive)
same,growth,[2]; 10 µM unless noted,85.2% (inactive) and 109% (inactive)
same,growth,[3]; 10 µM unless noted,87.2% (inactive) and 84.1% (inactive)
same,growth,[4]; 10 µM unless noted,98.4% (inactive) and 97.9% (inactive)
same,growth,[5]; 10 µM unless noted,89.9% (inactive) and 103% (inactive)
same,growth,[6]; 10 µM unless noted,81.6% (inactive)
same,growth,[7],98.9% (inactive) and 100% (inactive)
same,growth,[8]; 10 µM unless noted,72.9% (inactive) and 89.5% (inactive)
same,growth,[9]; 10 µM unless noted,86% (inactive) and 95.6% (inactive)
same,growth,[10],109% (inactive) and 112% (inactive)
CCCC1CCCCC12C(=O)NC(=O)NC2=O (stereo unspecified),growth,[1]; 10 µM unless noted,94.3% (inactive) and 106% (inactive)
same,growth,[2]; 10 µM unless noted,97.2% (inactive) and 94.3% (inactive)
same,growth,[3]; 10 µM unless noted,100% (inactive) and 87.2% (inactive)
same,growth,[4]; 10 µM unless noted,96.2% (inactive) and 110% (inactive)
same,growth,[5]; 10 µM unless noted,97.8% (inactive) and 102% (inactive)
same,growth,[6]; 10 µM unless noted,104% (inactive) and 101% (inactive)
same,growth,[7],95.5% (inactive) and 103% (inactive)
same,growth,[8]; 10 µM unless noted,98.2% (inactive) and 109% (inactive)
same,growth,[9]; 10 µM unless noted,97% (inactive) and 97.1% (inactive)
same,growth,[10],103% (inactive) and 114% (inactive)
CC[C@H](C)[C@H](NC(=O)c1cnccn1)C(=O)N(C)[C@H](C[C@@H](OC(C)=O)c1nc(C(=O)N[C@@H](Cc2ccccc2)C[C@H](C)C(=O)OC)cs1)C(C)C,growth,[1]; 10 µM unless noted,6.99% (active)
same,growth,[2]; 10 µM unless noted,-5.79% (active)
same,growth,[3]; 10 µM unless noted,15% (inactive)
same,growth,[4]; 10 µM unless noted,31.9% (inactive)
same,growth,[5]; 10 µM unless noted,10.3% (inactive)
same,growth,[6]; 10 µM unless noted,21.7% (inactive)
same,growth,[7],0.869% (active)
same,growth,[8]; 10 µM unless noted,34.2% (inactive)
same,growth,[9]; 10 µM unless noted,17.5% (inactive)
same,growth,[10],59.2% (inactive)
C[N+]1(CC#CC[N+]2(C)CCCC2)CCCC1,growth,[1]; 10 µM unless noted,103% (inactive)
same,growth,[2]; 10 µM unless noted,101% (inactive)
same,growth,[3]; 10 µM unless noted,88.4% (inactive)
same,growth,[4]; 10 µM unless noted,104% (inactive)
same,growth,[5]; 10 µM unless noted,107% (inactive)
same,growth,[6]; 10 µM unless noted,92.7% (inactive)
same,growth,[7],101% (inactive)
same,growth,[8]; 10 µM unless noted,99.9% (inactive)
same,growth,[9]; 10 µM unless noted,93.6% (inactive)
same,growth,[10],111% (inactive)
